Experimental findings from PubChem BioAssay are described below.

A word on the inhibition: it is the change of the read-out against control, counted positive when it falls.

Assay [1] in a line: yeast TOR pathway RPL19A-GFP modulators, primary screen, cell-based, S. cerevisiae, multiplex flow cytometry (AID 1862; in the data active = percent of DMSO control GFP below about 86%;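 also: lower values mimic rapamycin by blocking the RPL19A rise seen in DMSO cells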). The conditions noted are these: S. cerevisiae RPL19A-GFP strain, flow cytometry fluorescence, 3 h; at 10 µM; stronger effect = lower value. In general terms: A flow cytometer gives signals particle by particle.
Assay [2] can be described thus: modulators of MEP2-GFP levels in yeast, primary screen, S. cerevisiae, multiplex flow cytometry (AID 1867;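 active = GFP response, as percent of the DMSO control, above the screen-wide mean plus 3 SD, about 139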;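 also: median GFP channel fluorescence of barcode-gated MEP2-GFP cells measured by flow cytometry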). The note with it: S. cerevisiae MEP2-GFP strain, 3 h, at 10 µM, stronger effect = higher value, 100% means same as DMSO wells.
A short description of assay [3]: modulators of CIT2-GFP expression in yeast, primary screen, S. cerevisiae, GFP fusion, multiplex flow cytometry (AID 1870;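 active = percent response above a set limit, the screen-wide mean plus 3 SD, cut at about 130% in these data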;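 also: barcoded CIT2-GFP strain pooled with four other GFP strains with rapamycin as positive control; median GFP fluorescence per well over plate mean of DMSO wells so 100% = DMSO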). The note with it: 3 h, at 10 µM, stronger effect = higher value.
The nature of assay [4]: modulators of LAP4-GFP expression in yeast, primary screen, S. cerevisiae, multiplex flow cytometry (AID 1873;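 active = GFP signal, as percent of the solvent control, above the screen mean plus 3 SD, about 149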). The conditions noted are these: 3 h, at 10 µM, stronger effect = higher value.
A short description of assay [5]: modulators of AGP1-GFP expression in yeast TOR pathway, primary screen, cell-based, multiplex flow cytometry, S. cerevisiae (AID 1887;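 active = GFP signal above the screen-wide mean plus 3 SD, that is over about 124.5% of the solvent control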;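 also: AGP1-GFP fusion strain of S. cerevisiae within a five-strain barcoded multiplex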). The conditions noted are these: 3 h, at 10 µM, stronger effect = higher value.
Assay [6] in a line: inhibitors of CD8+ T cell-vesicle binding, pilot screen, LFA-1/ICAM-1 modulator project, MLPCN validation set, flow cytometry (AID 2523).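 As to vesicle binding response: mean PE anti-B7-1 fluorescence of CD8+ cells relative to row control; 100% = QL9-loaded vesicles with DMSO vehicle in the same plate row.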 The conditions noted are these: 2C mouse CD8+ T cells, at 7 µM, stronger effect = lower value; double positive events: measured here: CD8+/vesicle+ event percentage.
Assay [7] has as its target Integrin beta-1 (Homo sapiens) + Integrin alpha-4 (Homo sapiens) (UniProt P13612+P05556). Briefly: inhibition of HUTS-21 binding to VLA-4, pilot screen, VLA-4 allosteric modulator project, U937 cells, HUTS-21 mAb, flow cytometry, validation set (AID 2674;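 active = inhibition above 50%, about 3 SD of the validation set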;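 also: antibody binding induced by the VLA-4 ligand LDV present at three times its Kd; 0% = LDV ligand with antibody and no compound and 100% = antibody without LDV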). The note with it: HUTS-21 LIBS mAb binding, at 6.7 µM, stronger effect = higher value, binding induced by LDV ligand.
Assay [8] is described as follows: superoxide lowering in aged yeast cells, pilot screen, validation compound set (AID 2706;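 active = superoxide response below 65% of plate, a cut near 3 SD across the whole screen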;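 also: yeast exposed to compound for one week at 30 degrees C before staining; 100% = mean of all compound wells on the same plate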). The note with it: S. cerevisiae aging, superoxide DHE fluorescence; at 10 µM; stronger effect = lower value.
Assay [9] deals with Beta-adrenergic receptor kinase 1 (Homo sapiens) (UniProt P25098). Briefly: GRK2 binders displacing RNA aptamer, biochemical, validation, human GRK2, bead flow cytometry (AID 488806;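 active = aptamer binding inhibition above 30%, about 3 SD of noise from non-fluorescent compounds; inactive = inhibition at or below 30%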). The note with it: bead-bound GRK2, FAM-aptamer displacement, at 10 µM, stronger effect = higher value.
Assay [10] concerns the target Beta-2 adrenergic receptor (Homo sapiens) (UniProt P07550). Briefly: beta2AR agonists driving receptor internalization, pilot screen, cell-based, FAP fluorogen, flow cytometry, validation set (AID 504459;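 active = percent response above 42, roughly 3 SD of non-fluorescent test compounds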;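 also: agonist-driven loss of surface beta2AR via internalization measured by FAP dye flow cytometry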). The conditions noted are these: Am2.2-beta2AR cells, FAP surface receptor flow cytometry; at 10 µM; stronger effect = higher value.
The target of assay [11] is AP-2 complex subunit beta (Homo sapiens) (UniProt P63010). Briefly: inhibitors of arrestin peptide binding to AP2, pilot screen, biochemical, validation set, GST-AP2 beads, flow cytometry (AID 504541;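 active = inhibition above 54%, about 3 SD of non-fluorescent compounds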;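 also: AP2 carries R879A mutation and is captured from E. coli lysate; bead-bound FITC arrestin peptide fluorescence measuring arrestin peptide binding to AP2; 0% = DMSO wells and 100% = excess unlabeled arrestin peptide control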). The conditions noted are these: FITC arrestin peptide, at 10 µM, stronger effect = higher value, AP2 beta2 appendage fragment, R879A mutant.
Assay [12] in a line: yeast V-ATPase proton transport modulators, S. cerevisiae, pHLuorin, HTS validation (AID 504600; in the data active = response above about 15%;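 also: plate controls were DMSO for no effect and reference compound for full effect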). The note with it: S. cerevisiae pHLuorin cytosolic pH, at 10 µM, stronger effect = higher value.
For assay [13], the system named is anti-desmoglein-3 scFv antibody binding to human DSG3. Briefly: inhibitors of anti-DSG3 scFv binding to DSG3, pilot screen, biochemical, validation compound set, bead-based, flow cytometry (AID 588368;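 active = binding below the plate cutoff, the plate median minus 3 SD, with a reading above zero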;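 also: signal is the median channel fluorescence of bead-bound GFP antibody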). The note with it: Protein G beads, DSG3-Fc, scFv-GFP binding, at 10 µM, stronger effect = lower value.
The nature of assay [14]: inhibitors of fungal efflux pumps CDR1, CDR2, MDR1, pilot screen, validation compound set, multiplex, phenotypic (AID 588506;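 active = efflux inhibition above 0.42, the validation set average plus 4 SD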;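 also: Nile Red retained in cells so higher fluorescence means more efflux inhibition; 0 = negative control wells and 1 = enniatin B 25 µM full block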). The note with it: S. cerevisiae pump-expressing triplex, Nile Red efflux flow cytometry; at 10 µM; stronger effect = higher value; the pumps come from Candida albicans.
For assay [15], the target named is ATP-binding cassette sub-family B member 6 (Homo sapiens) (UniProt Q9NP58). As to the kind of experiment: ABCB6 transporter inhibitors, pilot screen, K562-ABCB6 cells, flow cytometry, validation set (AID 588550;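 active = inhibition above the screen-wide mean plus 3 SD, about 51%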;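 also: 0% = DMSO wells and 100% = benzethonium chloride 70 µM positive control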). The note with it: K562-ABCB6 porphyrin accumulation, 1 h, at 10 µM, stronger effect = higher value.
A short description of assay [16]: promoters of myeloid differentiation in arrested cells, primary screen, cell-based, GFP/MAC1 double positive, flow cytometry, validation set (AID 588685;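 active = differentiation response of at least 50%, scaled between solvent and reference control, from cells with both markers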;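 also: compound exposure lasts four days before antibody staining and flow analysis; 0% = DMSO wells and 100% = 5 µM fulvestrant positive control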). The note with it: ER-HoxA9 marrow cells, stronger effect = higher value, normalized: vehicle 0, fulvestrant 100.

Records with an inconclusive call do not appear. The source made the active and inactive calls.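 The calls were made as follows, unless noted: active = response below a set limit, under 55% cells CD8-positive and vesicle-bound, and CD8 cells' 90th-percentile brightness under 279; inactive = the rest.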

Sequence of ATP-binding cassette sub-family B member 6 (Homo sapiens) (Q9NP58 whole entry, looked up): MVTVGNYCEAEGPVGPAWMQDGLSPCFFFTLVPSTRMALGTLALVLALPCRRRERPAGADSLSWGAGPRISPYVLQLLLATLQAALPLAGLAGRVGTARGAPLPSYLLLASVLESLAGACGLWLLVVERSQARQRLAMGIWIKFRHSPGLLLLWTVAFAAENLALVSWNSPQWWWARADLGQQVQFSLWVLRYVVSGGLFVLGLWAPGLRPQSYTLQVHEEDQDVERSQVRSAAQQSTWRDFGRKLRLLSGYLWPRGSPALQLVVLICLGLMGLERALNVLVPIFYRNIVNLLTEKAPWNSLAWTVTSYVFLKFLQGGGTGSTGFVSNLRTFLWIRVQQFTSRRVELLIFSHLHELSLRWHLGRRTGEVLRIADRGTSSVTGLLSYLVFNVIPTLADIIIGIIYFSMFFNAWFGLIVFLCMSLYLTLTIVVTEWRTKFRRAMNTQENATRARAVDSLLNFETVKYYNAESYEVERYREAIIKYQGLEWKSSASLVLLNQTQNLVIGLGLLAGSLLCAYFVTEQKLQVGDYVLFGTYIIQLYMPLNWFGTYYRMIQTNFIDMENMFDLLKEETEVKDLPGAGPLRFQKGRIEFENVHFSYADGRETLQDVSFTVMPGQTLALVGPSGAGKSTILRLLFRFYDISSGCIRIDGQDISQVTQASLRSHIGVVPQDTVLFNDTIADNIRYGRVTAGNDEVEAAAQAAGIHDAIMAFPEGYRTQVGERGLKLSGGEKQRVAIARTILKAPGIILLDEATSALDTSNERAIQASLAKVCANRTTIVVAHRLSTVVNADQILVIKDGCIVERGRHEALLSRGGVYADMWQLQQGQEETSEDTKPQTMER
Sequence of Beta-adrenergic receptor kinase 1 (Homo sapiens) (P25098 whole entry, looked up): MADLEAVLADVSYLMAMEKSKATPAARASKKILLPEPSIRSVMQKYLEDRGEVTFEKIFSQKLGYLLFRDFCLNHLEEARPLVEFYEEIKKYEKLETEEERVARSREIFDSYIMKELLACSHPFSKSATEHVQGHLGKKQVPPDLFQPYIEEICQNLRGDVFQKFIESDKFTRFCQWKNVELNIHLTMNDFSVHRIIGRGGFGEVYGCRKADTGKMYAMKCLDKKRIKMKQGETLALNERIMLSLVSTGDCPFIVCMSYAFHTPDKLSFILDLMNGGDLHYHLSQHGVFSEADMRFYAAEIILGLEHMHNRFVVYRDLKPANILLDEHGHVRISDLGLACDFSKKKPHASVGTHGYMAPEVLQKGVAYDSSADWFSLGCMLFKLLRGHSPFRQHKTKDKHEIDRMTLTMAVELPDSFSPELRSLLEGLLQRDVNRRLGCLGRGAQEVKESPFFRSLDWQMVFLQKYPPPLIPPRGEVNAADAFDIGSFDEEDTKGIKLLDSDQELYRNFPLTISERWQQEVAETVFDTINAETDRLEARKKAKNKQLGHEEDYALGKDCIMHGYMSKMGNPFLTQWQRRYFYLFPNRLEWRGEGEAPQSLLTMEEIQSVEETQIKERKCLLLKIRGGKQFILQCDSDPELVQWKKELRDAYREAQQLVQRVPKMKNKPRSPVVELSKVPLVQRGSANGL
Sequence of Integrin beta-1 (Homo sapiens) + Integrin alpha-4 (Homo sapiens) (P05556 whole entry, looked up): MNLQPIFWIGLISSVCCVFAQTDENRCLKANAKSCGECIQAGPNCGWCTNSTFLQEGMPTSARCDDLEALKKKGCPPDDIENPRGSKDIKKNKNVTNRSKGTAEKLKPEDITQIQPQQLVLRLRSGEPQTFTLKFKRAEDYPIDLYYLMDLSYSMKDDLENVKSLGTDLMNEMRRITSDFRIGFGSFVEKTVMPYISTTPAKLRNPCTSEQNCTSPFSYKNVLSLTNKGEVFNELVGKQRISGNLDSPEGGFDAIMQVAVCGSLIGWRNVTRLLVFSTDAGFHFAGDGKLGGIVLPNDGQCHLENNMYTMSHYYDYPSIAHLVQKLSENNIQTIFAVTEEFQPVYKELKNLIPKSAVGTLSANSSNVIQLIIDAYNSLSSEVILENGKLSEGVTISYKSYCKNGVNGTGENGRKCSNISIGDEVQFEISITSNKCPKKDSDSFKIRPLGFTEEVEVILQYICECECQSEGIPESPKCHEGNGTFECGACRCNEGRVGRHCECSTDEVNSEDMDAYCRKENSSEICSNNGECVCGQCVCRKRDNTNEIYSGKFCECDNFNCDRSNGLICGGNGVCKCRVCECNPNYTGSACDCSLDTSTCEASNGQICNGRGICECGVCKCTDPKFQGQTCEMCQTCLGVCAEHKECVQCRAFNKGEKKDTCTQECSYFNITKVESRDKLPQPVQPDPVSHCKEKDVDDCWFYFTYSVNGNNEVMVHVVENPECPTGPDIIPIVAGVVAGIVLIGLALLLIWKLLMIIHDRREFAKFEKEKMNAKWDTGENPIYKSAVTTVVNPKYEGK
Sequence of Integrin beta-1 (Homo sapiens) + Integrin alpha-4 (Homo sapiens) (P13612 whole entry, looked up): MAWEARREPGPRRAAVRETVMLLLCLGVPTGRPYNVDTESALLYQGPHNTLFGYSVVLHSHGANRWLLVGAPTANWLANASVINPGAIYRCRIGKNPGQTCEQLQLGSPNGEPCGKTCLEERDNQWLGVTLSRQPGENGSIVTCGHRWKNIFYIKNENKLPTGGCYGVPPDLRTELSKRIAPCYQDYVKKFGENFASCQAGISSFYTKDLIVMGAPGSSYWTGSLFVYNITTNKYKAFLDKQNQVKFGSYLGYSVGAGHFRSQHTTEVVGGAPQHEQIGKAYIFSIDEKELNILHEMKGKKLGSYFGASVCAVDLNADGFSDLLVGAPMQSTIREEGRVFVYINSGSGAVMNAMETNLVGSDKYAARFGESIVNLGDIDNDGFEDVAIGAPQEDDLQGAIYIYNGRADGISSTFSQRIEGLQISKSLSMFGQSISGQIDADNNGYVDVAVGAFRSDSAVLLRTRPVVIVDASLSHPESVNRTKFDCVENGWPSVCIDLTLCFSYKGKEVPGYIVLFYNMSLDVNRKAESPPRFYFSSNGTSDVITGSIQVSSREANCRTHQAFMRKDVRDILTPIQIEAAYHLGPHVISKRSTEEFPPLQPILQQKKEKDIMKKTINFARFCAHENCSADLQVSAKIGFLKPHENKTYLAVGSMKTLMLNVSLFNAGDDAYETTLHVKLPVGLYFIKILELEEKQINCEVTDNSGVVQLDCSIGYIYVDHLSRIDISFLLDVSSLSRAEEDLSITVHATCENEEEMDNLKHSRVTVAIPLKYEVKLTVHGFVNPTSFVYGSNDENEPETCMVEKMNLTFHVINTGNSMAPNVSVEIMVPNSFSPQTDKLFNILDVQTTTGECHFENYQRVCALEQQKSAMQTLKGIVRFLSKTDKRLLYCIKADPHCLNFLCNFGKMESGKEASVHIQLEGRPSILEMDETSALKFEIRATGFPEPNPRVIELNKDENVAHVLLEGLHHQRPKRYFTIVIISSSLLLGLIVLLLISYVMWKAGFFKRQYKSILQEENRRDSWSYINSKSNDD
Sequence of AP-2 complex subunit beta (Homo sapiens) (P63010 whole entry, looked up, the tested form may be a part, one chain of several): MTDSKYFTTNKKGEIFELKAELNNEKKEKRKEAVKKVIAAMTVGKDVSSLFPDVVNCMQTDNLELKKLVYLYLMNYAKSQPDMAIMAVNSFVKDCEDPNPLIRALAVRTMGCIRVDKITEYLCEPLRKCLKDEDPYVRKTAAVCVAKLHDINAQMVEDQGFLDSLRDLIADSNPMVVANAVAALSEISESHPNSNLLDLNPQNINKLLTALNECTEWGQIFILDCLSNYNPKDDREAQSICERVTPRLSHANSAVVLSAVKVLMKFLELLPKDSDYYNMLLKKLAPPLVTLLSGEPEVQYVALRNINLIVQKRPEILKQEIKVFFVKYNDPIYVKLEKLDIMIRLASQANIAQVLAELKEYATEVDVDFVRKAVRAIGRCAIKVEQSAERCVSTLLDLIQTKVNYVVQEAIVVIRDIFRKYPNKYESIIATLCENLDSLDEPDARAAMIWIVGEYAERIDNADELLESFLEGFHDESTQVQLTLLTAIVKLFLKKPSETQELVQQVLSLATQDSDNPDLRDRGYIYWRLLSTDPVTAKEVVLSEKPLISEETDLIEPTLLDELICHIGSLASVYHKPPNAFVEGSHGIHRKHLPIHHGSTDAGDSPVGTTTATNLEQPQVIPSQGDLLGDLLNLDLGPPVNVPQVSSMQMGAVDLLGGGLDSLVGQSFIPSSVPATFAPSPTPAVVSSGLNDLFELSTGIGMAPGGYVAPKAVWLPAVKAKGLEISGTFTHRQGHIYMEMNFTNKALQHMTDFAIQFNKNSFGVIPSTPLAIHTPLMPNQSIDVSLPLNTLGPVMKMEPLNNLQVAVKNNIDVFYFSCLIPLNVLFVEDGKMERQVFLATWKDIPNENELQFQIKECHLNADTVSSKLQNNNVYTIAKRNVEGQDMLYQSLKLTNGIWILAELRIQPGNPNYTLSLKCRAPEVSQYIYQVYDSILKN
Sequence of Beta-2 adrenergic receptor (Homo sapiens) (P07550 whole entry, looked up): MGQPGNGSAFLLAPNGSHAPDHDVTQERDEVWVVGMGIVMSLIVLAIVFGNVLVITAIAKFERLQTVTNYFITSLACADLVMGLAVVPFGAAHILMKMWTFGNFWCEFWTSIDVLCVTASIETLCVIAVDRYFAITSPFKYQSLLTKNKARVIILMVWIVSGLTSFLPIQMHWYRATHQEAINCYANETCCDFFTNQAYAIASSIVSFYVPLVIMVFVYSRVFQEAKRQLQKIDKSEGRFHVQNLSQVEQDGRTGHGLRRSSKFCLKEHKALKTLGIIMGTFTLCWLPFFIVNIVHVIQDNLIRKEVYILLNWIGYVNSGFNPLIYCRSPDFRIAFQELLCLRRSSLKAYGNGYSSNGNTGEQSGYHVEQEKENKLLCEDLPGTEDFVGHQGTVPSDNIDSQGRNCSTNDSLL

Take `Cc1cccc(Nc2ncccc2C(=O)O)c1C`: the percent of DMSO control GFP in assay [1] is 103% (inactive). Moreover, the GFP response vs DMSO in assay [2] is 103% (inactive); in assay [4] it was 90.1% (inactive). In addition, the percent response of DMSO control in assay [3] is 109% (inactive). Further, in assay [5], the GFP response, % of DMSO was 108% (inactive). Also, the double positive events in assay [6] is 62.7%. Also, in assay [6], the vesicle binding response is 203% (inactive). Further, the inhibition in [7] was 2.66% (inactive); in assay [11] it was 1.75% (inactive); in assay [15], 6% (inactive). Further, in assay [8], the superoxide response (% of plate) is 105% (inactive). The aptamer binding inhibition in [9] is 1% (inactive). Moreover, the results for the response in [10] and in [12] were -6.59% (inactive) and -0.8% (inactive), respectively. In addition, in [13], the binding (% of control) is 98.4% (inactive). For the same molecule, in assay [14], the efflux inhibition (fraction of control) was 0.08 (inactive). For the same molecule, in assay [16], the differentiation response is -9.53% (inactive).
With `CC(C)(C)N(Cc1ccccc1)C(=O)c1ccc(Br)o1`, in [1], the percent of DMSO control GFP was 103% (inactive). Further, the GFP response vs DMSO is 102% (inactive) in [2] and 107% (inactive) in [4]. In assay [3], the percent response of DMSO control is 95.7% (inactive). Moreover, the GFP response, % of DMSO in assay [5] is 101% (inactive). Also, in assay [6], the double positive events stood at 63.4%. In assay [6], the vesicle binding response was 147% (inactive). In addition, the inhibition in assay [7] was -7.08% (inactive); in assay [11], 4.28% (inactive); in [15] it was 6% (inactive). Besides, in assay [8], the superoxide response (% of plate) is 101% (inactive). The aptamer binding inhibition in [9] is 6% (inactive). For the same molecule, the response was -22.8% (inactive) in assay [10] and -8.19% (inactive) in assay [12]. The binding (% of control) in [13] is 97.1% (inactive). For the same molecule, in [14], the efflux inhibition (fraction of control) is 0.04 (inactive). In addition, the differentiation response in assay [16] was -11.9% (inactive).
On to `COc1cccc(NC(=O)C2CC(=O)OC23CCOC(C)(C)C3)c1` (stereo not drawn), for which, in assay [1], the percent of DMSO control GFP was 93.7% (inactive). Also, the GFP response vs DMSO is 137% (inactive) in assay [2] and 80.9% (inactive) in assay [4]. Further, the percent response of DMSO control in [3] is 95.2% (inactive). The GFP response, % of DMSO in [5] is 94.2% (inactive). Besides, the double positive events in assay [6] is 58.3%. The vesicle binding response in assay [6] was 24.9% (inactive). Also, the inhibition in assay [7] is 19.1% (inactive); in assay [11] it was 0.76% (inactive); in assay [15], 9% (inactive). Further, the superoxide response (% of plate) in assay [8] was 88.5% (inactive). Also, the aptamer binding inhibition in [9] is 2% (inactive). The figures for the response in [10] and in assay [12] were -4.19% (inactive) and -0.08% (inactive), respectively. The binding (% of control) in [13] is 101% (inactive). In [14], the efflux inhibition (fraction of control) was -0.13 (inactive). Also, the differentiation response in assay [16] is -2.46% (inactive).
As to `COc1ccc(-c2[nH]ncc2CN(C)C(C)c2ccon2)c(OC)c1` (stereo not drawn), in [1], the percent of DMSO control GFP was 92.4% (inactive). In addition, the GFP response vs DMSO was 137% (inactive) in assay [2] and 78.7% (inactive) in assay [4]. In addition, in assay [3], the percent response of DMSO control is 106% (inactive). The GFP response, % of DMSO in assay [5] is 91% (inactive). For the same molecule, the double positive events in assay [6] stood at 61.9%. In addition, the vesicle binding response in assay [6] was 143% (inactive). The inhibition in assay [7] was 10.3% (inactive); in [11], 8% (inactive); in assay [15], 11% (inactive). Further, the superoxide response (% of plate) in assay [8] was 99.7% (inactive). Further, in assay [9], the aptamer binding inhibition was 2% (inactive). Further, the figures for the response in assay [10] and in assay [12] were -3.13% (inactive) and -3.5% (inactive), respectively. The binding (% of control) in assay [13] was 105% (inactive). The efflux inhibition (fraction of control) in assay [14] is 0.01 (inactive). Besides, the differentiation response in assay [16] was -4.91% (inactive).
